# From PubChem BioAssay (NCI)
# This is part of a sample that, as a whole, favours compounds with a hit. Of some 83,000 tested, about 20% had one in any assay.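 96-well plates, one dose, 48 hours. Percent growth reported; active if below 10.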 A number with no mark means an inactive call. Active and inactive are the calls of the source.
# Legend:
# Experiment in all cases: NCI-60 one-dose screen, 48 h (100 = growth as untreated, 0 = no growth, -100 = all killed)
# Conditions in all cases: 10 µM unless noted
# [1] = tested on: SN12C renal
# [2] = tested on: UO-31 renal
# [3] = tested on: TK-10 renal
# [4] = tested on: ACHN renal
# [5] = tested on: CAKI-1 renal
# [6] = tested on: A498 renal
# [7] = tested on: CCRF-CEM leukemia
# [8] = tested on: MOLT-4 leukemia
# [9] = tested on: SR leukemia
Structure (SMILES),growth [1],growth [2],growth [3],growth [4],growth [5],growth [6],growth [7],growth [8],growth [9]
c1ccc(-c2nnc(Nc3nnc(-c4ccccc4)s3)s2)cc1,102%,82.5%,142%,96%,87.9%,92.1%,95.5%,102%,97.4%
CCCCCCCC/C=C/CCCCCCCC1=NC(C)(C)CN1CCO,60.9%,-44.8% (active),59.5%,24.4%,59.5%,89.2%,-38.9% (active),-44.4% (active),-43.1% (active)
O=C1C(Cl)=C(N=Nc2c(Cl)c(O)c3ccccc3c2O)C(=O)c2ccccc21,71.8%,70.4%,116%,77%,88.9%,63.6%,43.5%,62.1%,34.9%
CCOC(=O)c1ccccc1OC(=O)NNc1ccccc1,66.4%,29.3%,72.9%,51.9%,25.5%,100%,24.6%,17.9%,27.6%
CCOc1nc(-c2ccccc2)cc2c(O)c(C(=O)n3nc(C)cc3C)[nH]c(=O)c12,101%,96%,108%,100%,119%,101%,96.5%,99%,96.2%
CCCc1cccc(CCC)c1O,107%,98%,116%,115%,93.8%,95.5%,111%,105%,116%
COc1ccc2nc3cc(Cl)ccc3c(N3CCN(c4ccnc(Nc5ccc(F)cc5)n4)CC3)c2c1,71.5%,56%,66.1%,62.5%,72%,51.1%,38.1%,20%,43.2%
NNC(=O)NO,106%,69.8%,94%,105%,106%,114%,95.8%,91.6%,95.8%
COc1ccc(C(=O)Nc2nc(-c3ccc(Cl)cc3)cs2)cc1,101%,89.4%,122%,94.4%,96.7%,91.5%,104%,97.9%,105%
CCOc1nc(-c2ccccc2)cc2c(O)c(-c3nnco3)[nH]c(=O)c12,47.2%,29.1%,31.8%,52.3%,34.6%,45.3%,15.7%,30%,21.3%
COc1ccc(-c2csc(NC(=O)c3cc(OC)c(OC)c(OC)c3)n2)cc1,98.7%,89.3%,117%,107%,94.1%,92.2%,105%,103%,95.8%
O=[N+]([O-])c1cnc(Sc2ccncn2)c([N+](=O)[O-])c1,96.9%,48.8%,-37.8% (active),-29.6% (active),64.9%,87%,-49.2% (active),-41.2% (active),11.8%
COc1cc(C2NC(c3ccc(Cl)cc3)C(C)/C(=N/NC(N)=S)C2C)cc(OC)c1OC (configuration not stated),94.7%,76.7%,103%,93.2%,51.1%,129%,89.8%,70.7%,98.6%
COc1ccc(Cn2c(NCCCN(C)C)nc(=O)n(Cc3ccc(F)cc3)c2=O)cc1,95.4%,63.6%,110%,105%,83.1%,95.6%,114%,84.9%,83.5%
COc1cc(/C=C2\CCC/C(=C\c3ccc(OCC4CO4)c(OC)c3)C2=O)ccc1OCC1CO1 (configuration not stated),23.8%,47.6%,58.5%,30.2%,72.2%,63.9%,1.96% (active),-12.6% (active),-3.1% (active)
Cc1cc(=O)n2n1-c1ccc(Cl)cc1NC(=O)C2,99.1%,89.6%,117%,104%,88.4%,119%,82.6%,108%,110%
Cc1ccc2c(c1)C(=O)/C(=C/c1ncc([N+](=O)[O-])n1C)O2,-15.3% (active),-39.7% (active),-29.8% (active),5.3% (active),-32.1% (active),76.4%,0.686% (active),-2.13% (active),11%
CSc1nnc(C2=CC(=O)c3ccccc3C2=O)n1-c1ccccc1,104%,67.6%,121%,74.9%,88.5%,99.4%,36.8%,68.9%,70.2%
Cc1cc(NCCCNc2ccnc3cc(Cl)ccc23)nc(N2CCN(C)CC2)n1,77.6%,58.6%,133%,45.7%,57%,82.4%,26.1%,21.2%,0.0449% (active)
CCCOc1ccc2c(c1)CC[C@@H]1[C@@H]2CC[C@@]2(C)[C@H]1CC[C@]2(C)O,82.7%,69.9%,69.3%,93.9%,62.3%,114%,72.8%,75.9%,73%
C/C(=C\CCc1ccsc1)CC/C=C(\C)CCCN1CCN(CCO)CC1,55.2%,62.1%,40%,50.6%,77.6%,39.2%,24.1%,2.14% (active),-29.1% (active)
N#Cc1ccc(NC(=O)Nc2ccc(Oc3ccc(NC(=O)Nc4ccc(C#N)cc4)cc3)cc2)cc1,39%,-25.7% (active),37.9%,23.1%,33%,41.1%,-13.7% (active),-58% (active),3.43% (active)
O=C(Nc1cccc(C(F)(F)F)c1)Nc1ccc(OCc2nnc(-c3ccc(Cl)cc3)o2)c(F)c1,77.3%,73.9%,81.3%,51.2%,80.1%,79%,60.8%,66.7%,66.3%
Nc1nc(Cl)c2[nH]cnc2n1,92.4%,93.5%,103%,96.4%,89.4%,95.1%,115%,114%,95.6%
O=C(O)c1ccc(NC(=O)c2cccc(Nc3ccnc(C(F)(F)F)c3)c2)cc1,106%,82%,97.8%,103%,95.1%,106%,94.8%,93.4%,86.1%
Cc1cc2c(cc1C)Nc1sc(NC(=O)CN3CCN(C)CC3)nc1C(=O)N2,103%,94.3%,99.9%,111%,106%,102%,98.3%,87.4%,79%
CCC(C)CC(C)C(=O)c1c(O)ccn(O)c1=O (configuration not stated),21.2%,6.43% (active),83.7%,16.6%,40.3%,115%,15.8%,9.61% (active),22.9%
COc1cc2c(c(OC)c1OC)CCc1cnoc1-2,106%,94.5%,111%,95.1%,105%,100%,111%,127%,166%
